The values below come from the antibiotic and cytotoxicity screens of Wong et al. (2023).

Each structure is given as a SMILES string. The campaign covered roughly 39,000 compounds. About 3,300 (8.5%) were called active. The entries come from a sample that favours actives as a whole.

In the assay the test system is HepG2. The assay is described as follows: cytotoxicity call (relative viability < 0.9). Conditions: 10 µM.
As for `C[C@@H]1CCCCO[C@H](CN(C)C(=O)C2CCCCC2)[C@H](C)CN([C@@H](C)CO)C(=O)c2cc(NC(=O)Nc3ccc(C(F)(F)F)cc3)ccc2O1`, the cytotoxicity call was “inactive”.
For `COc1ccc(NC(=O)Nc2ccc3c(c2)CC(=O)N([C@H](C)CO)C[C@@H](C)[C@H](CN(C)CC2CCCCC2)O3)cc1`, the cytotoxicity call is “inactive”.
As for `Cc1noc(C)c1NC(=O)Nc1ccc2c(c1)C(=O)N([C@@H](C)CO)C[C@@H](C)[C@H](CN(C)Cc1ccc(Oc3ccccc3)cc1)O2`, the cytotoxicity call was “inactive”.
The result for `CN(C)CCCCNC(=O)[C@H]1C[C@H]2C(=O)NCC(=O)N2[C@H]1c1cccc(OCCO)c1` reads “inactive”; that for `CCOC(=O)/C=C(C)/C=C/C=C(C)/C=C/c1c(C)cc(OC)c(C)c1C`, “inactive”; that for `C=CCC[C@H](Cc1ccc(F)cc1)C(=O)OC[C@@H](Cc1c[nH]c2ccccc12)NC(=O)[C@H](CC=C)CC(=O)N(CCO)Cc1ccccc1`, “active”.
The result for `C[C@H]1CN([C@@H](C)CO)C(=O)c2cccc(NS(=O)(=O)c3cn(C)cn3)c2O[C@H]1CN(C)C(=O)Nc1ccc(F)cc1` reads “inactive”; that for `COc1ccc([Si](C)(C)[C@H]2[C@H](CCO)O[C@@]3(C(=O)N(Cc4ccc(N(C=O)c5ccccc5)cc4)c4ccccc43)[C@@H]2C)cc1`, “active”.
Turning to `COc1ccc(S(=O)(=O)N(C)C[C@H]2Oc3c(NS(=O)(=O)c4ccc(C)cc4)cccc3C(=O)N([C@H](C)CO)C[C@H]2C)cc1`, the cytotoxicity call is “inactive”.
The result for `COc1ccc(S(=O)(=O)N(C)C[C@@H]2Oc3c(NC(=O)Nc4cccc5ccccc45)cccc3C(=O)N([C@H](C)CO)C[C@H]2C)cc1` reads “active”; that for `C[C@@H]1CCCCO[C@@H](CN(C)Cc2ccccc2)[C@@H](C)CN([C@@H](C)CO)C(=O)c2cc(NC(=O)Nc3ccc(C(F)(F)F)cc3)ccc2O1`, “active”; that for `Cc1ccc(S(=O)(=O)Nc2ccc3c(c2)C(=O)N([C@@H](C)CO)C[C@@H](C)[C@H](CN(C)C(=O)Nc2ccc4c(c2)OCO4)OCCCC[C@@H](C)O3)cc1`, “inactive”.
The result for `C[C@@H]1CN([C@H](C)CO)C(=O)Cc2cc(NC(=O)Nc3ccc(F)cc3)ccc2O[C@H]1CN(C)C(=O)Nc1ccc(C(F)(F)F)cc1` reads “inactive”.
With `CC(C)NC(=O)N(C)C[C@H]1Oc2ccc(NS(=O)(=O)c3ccccc3)cc2CC(=O)N([C@@H](C)CO)C[C@H]1C`, the cytotoxicity call is “inactive”.
The result for `Cc1noc(C)c1NC(=O)N(C)C[C@H]1Oc2ccc(NC(=O)c3ccncc3)cc2C(=O)N([C@@H](C)CO)C[C@@H]1C` reads “inactive”; that for `C[C@H]1CN([C@@H](C)CO)C(=O)c2cc(NC(=O)C3CC3)ccc2O[C@H]1CN(C)C(=O)NC1CCCCC1`, “inactive”.
The result for `CC(C)CC#Cc1ccc2c(c1)O[C@H](CN(C)C(=O)NC1CCCC1)[C@@H](C)CN([C@H](C)CO)S2(=O)=O` reads “inactive”; that for `O=C(O)c1ccc(O)c(O)c1`, “inactive”; that for `Cc1noc(C)c1S(=O)(=O)Nc1cccc2c1O[C@@H](CN(C)Cc1ccccc1)[C@@H](C)CN([C@H](C)CO)C2=O`, “inactive”.
On to `Cc1ccc(S(=O)(=O)Nc2ccc3c(c2)C(=O)N([C@@H](C)CO)C[C@H](C)[C@H](CN(C)C(=O)CCC(F)(F)F)OCCCC[C@H](C)O3)cc1`, for which the cytotoxicity call is “inactive”.
For the compound `CC(COc1ccccc1)N(CCCl)Cc1ccccc1.Cl` (stereo not drawn), the cytotoxicity call was “inactive”.
For `CC=NN(C)C=O` the value was “inactive”.
`Cc1noc(C)c1NC(=O)Nc1ccc2c(c1)CC(=O)N([C@@H](C)CO)C[C@H](C)[C@@H](CN(C)S(=O)(=O)c1c(C)noc1C)O2`: the cytotoxicity call is “inactive”.
The result for `CC(C)NC(=O)N(C)C[C@H]1OCCCC[C@H](C)Oc2ccc(NS(C)(=O)=O)cc2C(=O)N([C@H](C)CO)C[C@@H]1C` reads “inactive”; that for `COc1ccc(NC(=O)Nc2ccc3c(c2)C(=O)N([C@H](C)CO)C[C@@H](C)[C@H](CN(C)S(=O)(=O)c2ccc(OC)cc2)OCCCC[C@H](C)O3)cc1`, “inactive”.
As for `C[C@@H]1CCCCO[C@@H](CN(C)Cc2ccc3c(c2)OCO3)[C@@H](C)CN([C@H](C)CO)C(=O)c2cc(NS(=O)(=O)c3ccc(F)cc3)ccc2O1`, the cytotoxicity call was “active”.
For `COc1ccc(CN(C)C[C@H]2OCCCC[C@H](C)Oc3ccc(NC(=O)Cc4ccccc4)cc3C(=O)N([C@H](C)CO)C[C@H]2C)cc1` the value was “inactive”; for `O=C(c1ccc(Cl)cc1)c1coc2c1cc(O)c1ccccc12`, “active”.
For `C[C@H]1CN([C@@H](C)CO)C(=O)c2cccc(NS(=O)(=O)c3ccc(F)cc3)c2O[C@H]1CN(C)C(=O)Nc1ccc(C(F)(F)F)cc1` the value was “inactive”; for `Cc1noc(C)c1S(=O)(=O)Nc1cccc2c1O[C@@H](CN(C)C(=O)Nc1ccccc1)[C@@H](C)CN([C@H](C)CO)C2=O`, “inactive”; for `C[C@@H]1CN([C@H](C)CO)C(=O)c2cccc(NS(=O)(=O)c3ccccc3)c2O[C@H]1CN(C)Cc1ccc(Oc2ccccc2)cc1`, “inactive”.
The result for `CC(C)NC(=O)Nc1ccc2c(c1)CC(=O)N([C@H](C)CO)C[C@H](C)[C@H](CN(C)Cc1ccc(C(=O)O)cc1)O2` reads “inactive”; that for `COc1ccc(S(=O)(=O)N(C)C[C@H]2Oc3ccc(NS(=O)(=O)c4cccs4)cc3C(=O)N([C@@H](C)CO)C[C@@H]2C)cc1`, “inactive”.
Take `C[C@H](CO)N1C[C@H](C)[C@H](CN(C)S(=O)(=O)c2cn(C)cn2)Oc2ccc(NC(=O)Nc3ccc4c(c3)OCO4)cc2C1=O`: the cytotoxicity call was “inactive”.
For `CC(=O)N1CCN(CCOc2ccc(C3CCN(C4=Nn5c(nnc5C(F)(F)F)CC4)CC3)cc2)CC1` the value was “active”; for `Cc1ccc(S(=O)(=O)N(C)C[C@@H]2Oc3c(NS(C)(=O)=O)cccc3C(=O)N([C@@H](C)CO)C[C@H]2C)cc1`, “inactive”; for `CC(=O)O[C@H]1CCS(=O)(=O)C1`, “inactive”.
Take `C[C@@H]1CN([C@@H](C)CO)C(=O)c2cccc(NS(=O)(=O)c3ccc(F)cc3)c2O[C@@H]1CN(C)S(=O)(=O)c1cccs1`: the cytotoxicity call was “inactive”.
For `C[C@@H]1CN([C@@H](C)CO)C(=O)c2cccc(NC(=O)Nc3ccc(F)cc3)c2O[C@@H]1CN(C)Cc1ccc(-c2ccccc2)cc1` the value was “active”.
For `C[C@H](CO)N1C[C@H](C)[C@H](CN(C)C(=O)Nc2ccc(C(F)(F)F)cc2)Oc2c(NC(=O)Nc3ccc(C(F)(F)F)cc3)cccc2C1=O` the value was “active”; for `Cc1ccc2ncc(-c3ccc4cc(C)ccc4n3)cc2c1`, “inactive”.
The result for `CC(C)n1c(C=CC(O)CC(O)CC(=O)[O-])c(-c2ccc(F)cc2)c2ccccc21.[Na+]` (stereo not drawn) reads “active”.
